From PubChem BioAssay come the findings set out here.

The nature of test [1]: antimalarial activity against Dd2 strain (AID 2302;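 active = growth inhibition above 50% at the single 2 µM test dose, taken to imply half-maximal potency below 2 µM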;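 note: 0% = DMSO untreated growth and 100% = chloroquine plus artemisinin killed control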). The note with it: P. falciparum Dd2 in RBCs, LDH growth readout, 72 h; at 2 µM; hits give high values.
Test [2] can be described thus: human hepatoma cell viability loss – ATP luminescence, cytotoxicity control for P. falciparum antimalarial project, primary screen (AID 2303;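 active = inhibition above 50%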;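 note: 0% = DMSO wells and 100% = digitonin-killed cells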). Conditions: HepG2 viability, 24-48 h, at 10 µM, hits give high values.
Test [3] concerns the target L-lactate dehydrogenase (Plasmodium falciparum (isolate CDC / Honduras)) (UniProt Q27743). Put plainly: PfLDH activity inhibition – cell lysate, 3D7 strain, counter-screen for P. falciparum growth inhibition project (AID 2304).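 Note: 0% = vehicle and 100% = reference inhibitor.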 Conditions: P. falciparum 3D7 crude extract, LDH APAD/NBT absorbance; at 2 µM; hits give high values.
Test [4] is described as follows: inhibition of 3D7 malaria parasite growth – strain 3D7 (AID 2306).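 Note: 0% = DMSO wells and 100% = chloroquine plus artemisinin control wells.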 The note with it: P. falciparum 3D7 erythrocytic growth, LDH absorbance, 72 h; at 2 µM; hits give high values.
For test [5], the target named is Calcium-dependent protein kinase 1 (Plasmodium falciparum (isolate 3D7)) (UniProt P62344). Put plainly: PfCDPK1 kinase inhibitors, biochemical, TCAMS library (AID 1159585; cut-off not given, nearly all actives have IC50 up to about 0.98 µM;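 note: inhibitors leave more ATP so luminescence rises with inhibition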). Conditions: recombinant PfCDPK1, Kinase-Glo ATP depletion luminescence.
The target of test [6] is Plasmodium falciparum protein kinase 6 (PK6, PF3D7_1337100) (UniProt Q8IDW1). Put plainly: PfPK6 kinase inhibitors, biochemical, TCAMS library (AID 1159586). Conditions: recombinant PfPK6, Kinase-Glo ATP depletion luminescence.
For test [7], the target named is Protein kinase 7 (PK7), Plasmodium falciparum 3D7 (PF3D7_0213400) (UniProt Q7YTF7). Put plainly: inhibition of Plasmodium PK7 catalytic activity – biochemical, TCAMS antimalarial set, Kinase-Glo luminescence (AID 1159587). Conditions: recombinant PfPK7, Kinase-Glo ATP depletion luminescence.
Test [8] has as its target Calcium-dependent protein kinase 4 (Plasmodium falciparum (isolate 3D7)) (UniProt Q8IBS5). Put plainly: PfCDPK4 kinase inhibitors, biochemical, TCAMS library (AID 1159588; cut-off not given, nearly all actives have IC50 up to about 0.91 µM). The note with it: recombinant PfCDPK4, Kinase-Glo ATP depletion luminescence.

A number with no mark means an inactive call. For some of these results: Results with a measured potency or affinity are listed apart. Active and inactive are the calls of the source. Unless noted, the rule behind the calls is not given here.

Calcium-dependent protein kinase 4 (Plasmodium falciparum (isolate 3D7)), sequence (Q8IBS5 whole entry, looked up): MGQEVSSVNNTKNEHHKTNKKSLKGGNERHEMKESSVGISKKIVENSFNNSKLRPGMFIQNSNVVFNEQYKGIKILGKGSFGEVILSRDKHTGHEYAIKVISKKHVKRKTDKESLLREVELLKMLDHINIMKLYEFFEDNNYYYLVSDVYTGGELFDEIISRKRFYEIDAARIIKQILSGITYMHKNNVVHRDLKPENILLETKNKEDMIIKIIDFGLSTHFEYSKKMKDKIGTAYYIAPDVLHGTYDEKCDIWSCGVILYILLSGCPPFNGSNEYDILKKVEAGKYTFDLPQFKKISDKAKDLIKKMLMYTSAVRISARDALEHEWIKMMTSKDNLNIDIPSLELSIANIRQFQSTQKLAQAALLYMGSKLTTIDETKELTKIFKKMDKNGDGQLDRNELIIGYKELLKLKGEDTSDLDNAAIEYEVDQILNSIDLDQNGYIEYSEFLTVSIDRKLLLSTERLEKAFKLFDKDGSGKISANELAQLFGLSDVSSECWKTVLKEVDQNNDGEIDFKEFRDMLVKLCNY
Plasmodium falciparum protein kinase 6 (PK6, PF3D7_1337100), sequence (Q8IDW1 1-305): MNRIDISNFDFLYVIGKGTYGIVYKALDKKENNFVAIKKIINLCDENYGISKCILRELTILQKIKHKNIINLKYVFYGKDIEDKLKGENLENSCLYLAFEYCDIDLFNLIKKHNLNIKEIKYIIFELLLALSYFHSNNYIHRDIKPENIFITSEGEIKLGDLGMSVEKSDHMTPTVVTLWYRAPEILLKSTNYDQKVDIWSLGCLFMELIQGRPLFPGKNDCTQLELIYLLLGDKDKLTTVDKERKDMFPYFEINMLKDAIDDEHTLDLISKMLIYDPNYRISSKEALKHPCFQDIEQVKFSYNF
Protein kinase 7 (PK7), Plasmodium falciparum 3D7 (PF3D7_0213400), sequence (Q7YTF7 1-343): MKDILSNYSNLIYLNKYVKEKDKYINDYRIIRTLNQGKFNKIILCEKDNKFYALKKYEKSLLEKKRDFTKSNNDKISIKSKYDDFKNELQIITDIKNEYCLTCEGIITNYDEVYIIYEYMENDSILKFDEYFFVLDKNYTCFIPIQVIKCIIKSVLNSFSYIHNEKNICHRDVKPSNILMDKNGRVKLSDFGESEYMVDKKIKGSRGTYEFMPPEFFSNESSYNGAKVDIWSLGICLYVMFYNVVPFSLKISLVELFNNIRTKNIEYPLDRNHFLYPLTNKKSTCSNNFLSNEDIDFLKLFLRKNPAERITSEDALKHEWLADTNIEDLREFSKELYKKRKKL
Calcium-dependent protein kinase 1 (Plasmodium falciparum (isolate 3D7)), sequence (P62344 whole entry, looked up): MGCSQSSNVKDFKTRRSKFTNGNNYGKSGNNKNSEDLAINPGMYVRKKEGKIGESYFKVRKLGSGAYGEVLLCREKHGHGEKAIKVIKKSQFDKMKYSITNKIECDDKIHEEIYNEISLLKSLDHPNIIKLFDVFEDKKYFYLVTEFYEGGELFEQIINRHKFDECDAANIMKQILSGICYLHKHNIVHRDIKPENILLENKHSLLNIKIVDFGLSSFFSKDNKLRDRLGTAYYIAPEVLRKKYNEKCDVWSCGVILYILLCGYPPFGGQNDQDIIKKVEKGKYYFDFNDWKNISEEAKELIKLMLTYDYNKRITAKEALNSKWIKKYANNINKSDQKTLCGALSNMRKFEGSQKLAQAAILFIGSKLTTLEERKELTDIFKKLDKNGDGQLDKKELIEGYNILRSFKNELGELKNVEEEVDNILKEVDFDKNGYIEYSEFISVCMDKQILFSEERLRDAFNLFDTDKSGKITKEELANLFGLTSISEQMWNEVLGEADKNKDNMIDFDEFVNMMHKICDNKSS
L-lactate dehydrogenase (Plasmodium falciparum (isolate CDC / Honduras)), sequence (Q27743 whole entry, looked up): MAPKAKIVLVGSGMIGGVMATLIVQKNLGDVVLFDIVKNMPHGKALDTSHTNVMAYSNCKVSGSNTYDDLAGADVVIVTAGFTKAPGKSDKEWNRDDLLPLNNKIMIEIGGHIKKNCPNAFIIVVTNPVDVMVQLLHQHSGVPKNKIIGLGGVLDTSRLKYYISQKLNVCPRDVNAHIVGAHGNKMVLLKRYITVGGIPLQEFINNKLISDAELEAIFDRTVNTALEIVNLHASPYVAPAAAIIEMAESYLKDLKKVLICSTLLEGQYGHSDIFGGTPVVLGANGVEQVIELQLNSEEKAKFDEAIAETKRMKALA

Turning to `Cc1cccc(CN2CCCN(Cc3cccc(C(=O)Nc4ccc(C(C)(C)C)cc4)c3)CC2)c1`, the growth inhibition in test [1] is 40%; in test [4] it was 89% (active). In addition, the inhibition in test [2] is 98% (active); in test [3], 4%. The outcome in test [5], in test [6], in test [7] and in test [8] was inactive.
In the case of `CCN1CCN(CC(O)CNC(=O)Nc2ccc(Cl)cc2)CC1` (stereo not given), the growth inhibition in test [1] was 99% (active); in test [4], 100% (active). The results for the inhibition in test [2] and in test [3] were 29% and 3%, respectively. In addition, the outcome in test [5], in test [6], in test [7] and in test [8] was inactive.
In the case of `NC(=O)N1CCN(Cc2ccc(Br)cc2)CC1`, the growth inhibition in test [1] was 0%; in test [4], 96% (active). The inhibition in test [2] is 83% (active); in test [3] it was -5%. For the same compound, the outcome in test [5], in test [6], in test [7] and in test [8] was inactive.
As for `Cc1ccc(Cl)c2sc(N3CCN(C(=O)c4ccc([N+](=O)[O-])o4)CC3)nc12`, the growth inhibition is 94% (active) in test [1] and 97% (active) in test [4]. Further, the inhibition was 21% in test [2] and -5% in test [3]. For the same compound, the outcome in test [5], in test [6], in test [7] and in test [8] was inactive.
`Cc1cnc(NC(=O)c2cn(-c3ccccc3)nc2-c2cccs2)s1`: the growth inhibition in test [1] is 1%; in test [4] it was 91% (active). For the same compound, the inhibition is -5% in test [2] and -1% in test [3]. The result in test [5], in test [6], in test [7] and in test [8] was inactive.
Take `COc1c(C2CCN(CCN3CCC(CNC(=O)c4ccc(-c5ccc(C#N)cc5)cc4)CC3)CC2)ccc2c1CCCC2`: the growth inhibition in test [1] and in test [4] was 100% (active) throughout. Besides, the inhibition in test [2] is 96% (active); in test [3], 0%. Moreover, the result in test [5], in test [6], in test [7] and in test [8] was inactive.
Consider `CS(=O)(=O)c1ccc(-c2cnc(N)c(-c3cccc(CO)c3)c2)cc1`, for which the figures for the growth inhibition in test [1] and in test [4] were 51% (active) and 98% (active), respectively. The inhibition in test [2] is -4%; in test [3], 0%. Also, the outcome in test [5], in test [6], in test [7] and in test [8] was inactive.
Take `CC(C)CCOc1ccc(NC(=O)c2cccs2)cc1`: the growth inhibition in test [1] and in test [4] was 95% (active) in each case. Moreover, the inhibition in test [2] is 11%; in test [3], -3%. The outcome in test [5], in test [6], in test [7] and in test [8] was inactive.
Take `O=C(/C=C/c1ccc(Cl)c(Cl)c1)NCCCCCCN1CCN(C(=O)Nc2ccc(F)c(Cl)c2)CC1`: the growth inhibition is 2% in test [1] and 86% (active) in test [4]. The inhibition in test [2] was 40%; in test [3], -7%. Further, the outcome in test [5], in test [6], in test [7] and in test [8] was inactive.
Turning to `O=C1c2ccccc2CN1CCCN1CCC(Oc2ccc(F)cc2)CC1`, the figures for the growth inhibition in test [1] and in test [4] were 1% and 97% (active), respectively. Besides, the inhibition in test [2] was 14%; in test [3], 3%. Also, the outcome in test [5], in test [6], in test [7] and in test [8] was inactive.
Turning to `O=[N+]([O-])c1ccc2c(c1)c1ccccc1n2Cc1ccccc1O`, the growth inhibition in test [1] was 84% (active); in test [4], 93% (active). For the same compound, the inhibition in test [2] was -2%; in test [3], 0%. Further, the result in test [5], in test [6], in test [7] and in test [8] was inactive.
With `COc1ccc(CCNCCCCCCNCCc2ccc(-c3ccccc3)cc2)cc1OC`, the growth inhibition in test [1] was 35%; in test [4], 99% (active). The inhibition in test [2] was 100% (active); in test [3] it was 1%. Also, the outcome in test [5], in test [6], in test [7] and in test [8] was inactive.
In the case of `CC(O)C1CCCCN1C(=O)c1cccc(-c2cccc(-c3nc4ccc(F)cc4[nH]3)c2)c1` (stereo not given), the growth inhibition in test [1] is 99% (active); in test [4] it was 101% (active). For the same compound, the inhibition in test [2] was 42%; in test [3] it was -2%. The result in test [5], in test [6], in test [7] and in test [8] was inactive.
In the case of `C=CCC(CC=C)N1C(=O)C(c2ccccc2)(c2ccccc2)N=C1N`, the results for the growth inhibition in test [1] and in test [4] were 97% (active) and 98% (active), respectively. For the same compound, the inhibition is 35% in test [2] and -3% in test [3]. For the same compound, the outcome in test [5], in test [6], in test [7] and in test [8] was inactive.
`O=C(NC1CC1)c1cnc(N2CCC(OCc3ccccc3)CC2)c(Cl)c1`: the growth inhibition in test [1] was 71% (active); in test [4], 90% (active). Moreover, the results for the inhibition in test [2] and in test [3] were -5% and -2%, respectively. Moreover, the outcome in test [5], in test [6], in test [7] and in test [8] was inactive.
Consider `OC(CNCc1ccccc1Oc1ccccc1)c1cc(Br)cs1` (stereo not given), for which the growth inhibition is 79% (active) in test [1] and 94% (active) in test [4]. Besides, the figures for the inhibition in test [2] and in test [3] were -13% and -4%, respectively. The outcome in test [5], in test [6], in test [7] and in test [8] was inactive.
With `CCn1ncc2c(N3CCCC3=O)cc(C(=O)N[C@@H](Cc3ccccc3)[C@H](O)CNC(C)(C)c3cccc(C(F)(F)F)c3)cc21`, the growth inhibition in test [1] was 99% (active); in test [4], 98% (active). The results for the inhibition in test [2] and in test [3] were 10% and 3%, respectively. Also, the result in test [5], in test [6], in test [7] and in test [8] was inactive.
Regarding `Cc1nc(-c2nc(NCc3ccncc3)ncc2-c2ccsc2)sc1C`, the values for the growth inhibition in test [1] and in test [4] were 83% (active) and 91% (active), respectively. Also, the inhibition in test [2] is 8%; in test [3], 2%. For the same compound, the outcome in test [5], in test [6], in test [7] and in test [8] was inactive.
For `COc1ccc(-c2cccc(NC(=O)c3cccc(C#N)c3)c2)cc1CN1CCN(C)CC1`, the growth inhibition is 16% in test [1] and 91% (active) in test [4]. In addition, the values for the inhibition in test [2] and in test [3] were 25% and -2%, respectively. Besides, the outcome in test [5], in test [6], in test [7] and in test [8] was inactive.
Turning to `COc1ccc2c(NN=Cc3ccc(N(C)C)cc3)ccnc2c1`, the growth inhibition is 100% (active) in test [1] and 102% (active) in test [4]. The inhibition in test [2] was 12%; in test [3] it was -1%. Also, the outcome in test [5], in test [6], in test [7] and in test [8] was inactive.
